Reference: PubChem BioAssay (EPA / NIEHS)
Results filed as inconclusive are left out. Activity calls are given as the source filed them. How the source made its calls: active means hit-call score of the fitted dose curve at least 0.9, where 1 is the maximum; inconclusive means response in the unintended direction; inactive means score below 0.9.

biological target: Estrogen receptor beta (Homo sapiens) (UniProt Q92731); experiment: OT_ER_ERbERb_0480: Odyssey Thera (OT) 8-hour HEK293T Protein-Complementation Assay for Estrogen Receptor-beta/-beta Homodimer (AID 2283357);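 further: active means signal gain over DMSO baseline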
Sequence (Q92731 whole entry, looked up, the tested form may be a part): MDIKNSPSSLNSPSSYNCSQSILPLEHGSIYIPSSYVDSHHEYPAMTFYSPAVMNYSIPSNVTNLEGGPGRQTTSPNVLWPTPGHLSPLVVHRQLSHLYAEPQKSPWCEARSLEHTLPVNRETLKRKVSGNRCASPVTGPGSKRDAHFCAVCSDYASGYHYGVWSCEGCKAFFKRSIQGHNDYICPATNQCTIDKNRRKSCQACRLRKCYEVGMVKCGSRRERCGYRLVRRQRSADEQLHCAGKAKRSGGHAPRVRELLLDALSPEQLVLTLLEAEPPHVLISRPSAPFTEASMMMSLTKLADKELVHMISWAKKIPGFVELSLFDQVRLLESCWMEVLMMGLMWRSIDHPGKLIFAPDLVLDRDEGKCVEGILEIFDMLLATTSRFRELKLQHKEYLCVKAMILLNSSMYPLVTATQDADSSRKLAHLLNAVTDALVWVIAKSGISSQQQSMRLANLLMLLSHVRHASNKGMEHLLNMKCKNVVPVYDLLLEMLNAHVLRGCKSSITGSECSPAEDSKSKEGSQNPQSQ
How it was run: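 Fluorescence intensity, nuclear for agonists and nuclear plus cytoplasmic for antagonists, was quantified by laser scanning cytometry versus vehicle after 8 h treatment. The cells were HEK293T stably carrying ER beta LBD fragment-complementation partners.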

AC50, active:
O=[N+]([O-])c1ccc(O)cc1C(F)(F)F 64.6 µM
Clc1ccc(C(c2ccccc2Cl)C(Cl)Cl)cc1 (centres undefined) 3.87 µM

outcome, inactive:
CCCCCCC(C)(C)S
Cc1cc(S(=O)(=O)O)ccc1N=Nc1c(O)ccc2ccccc12
C=Cc1ccc(C)cc1
CCOc1ccccc1O
CCCCCCCCN1CCCC1=O
CCCCCC(C=O)=Cc1ccccc1
C[Si](C)(C)O[Si](C)(C)C
CCCCCCCCCCCCCCN(CCO)CCO

biological target: human Peroxisome Proliferator-activated Receptor alpha (PPARa), PPARA (gene 5465) (UniProt Q07869); experiment: NVS_NR_hPPARa: NovaScreen (NVS) Nuclear Receptor Binding Assay for human Peroxisome Proliferator-activated Receptor alpha (PPARa) (AID 2283359);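 further: activity means loss of TR-FRET signal versus DMSO baseline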
Sequence (Q07869 whole entry, looked up): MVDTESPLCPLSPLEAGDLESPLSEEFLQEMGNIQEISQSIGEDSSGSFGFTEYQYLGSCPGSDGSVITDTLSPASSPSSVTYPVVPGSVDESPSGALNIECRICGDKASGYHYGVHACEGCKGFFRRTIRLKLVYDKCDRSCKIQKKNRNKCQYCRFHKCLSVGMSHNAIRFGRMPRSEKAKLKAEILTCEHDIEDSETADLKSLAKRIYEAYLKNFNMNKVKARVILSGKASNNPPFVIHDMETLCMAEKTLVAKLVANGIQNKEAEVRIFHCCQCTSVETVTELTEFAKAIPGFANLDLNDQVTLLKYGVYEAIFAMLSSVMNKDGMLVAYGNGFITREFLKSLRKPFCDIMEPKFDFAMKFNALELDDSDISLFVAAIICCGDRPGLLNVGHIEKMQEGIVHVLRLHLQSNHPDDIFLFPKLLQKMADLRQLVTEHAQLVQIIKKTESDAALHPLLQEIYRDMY
How it was run: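 Cell-free TR-FRET binding assay with extracted PPARα protein, read 1 h after dosing. Primary screen in duplicate at 25 uM, with actives retested in concentration series. Loss of signal versus DMSO.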

outcome, inactive:
O=P(O)(O)O
CCCCCC(=O)CC
CC(C)CCCCCCCCCCCCCCC(=O)O
CCCCCCCC/C=C\CCCCCCCC(=O)OCC
OC[C@H]1O[C@@H]2O[C@H]3[C@H](O)[C@@H](O)[C@@H](O[C@H]4[C@H](O)[C@@H](O)[C@@H](O[C@H]5[C@H](O)[C@@H](O)[C@@H](O[C@H]6[C@H](O)[C@@H](O)[C@@H](O[C@H]7[C@H](O)[C@@H](O)[C@@H](O[C@H]8[C@H](O)[C@@H](O)[C@@H](O[C@H]9[C@H](O)[C@@H](O)[C@@H](O[C@H]1[C@H](O)[C@H]2O)O[C@@H]9CO)O[C@@H]8CO)O[C@@H]7CO)O[C@@H]6CO)O[C@@H]5CO)O[C@@H]4CO)O[C@@H]3CO
O=[N+]([O-])c1ccc(O)cc1C(F)(F)F
Clc1ccc(C(c2ccccc2Cl)C(Cl)Cl)cc1 (centres undefined)
CCCCCC(C=O)=Cc1ccccc1

biological target: PGR (gene 5241) (UniProt P06401); experiment: NVS_NR_hPR: NovaScreen (NVS) Nuclear Receptor Binding Assay for human Progestron Receptor (PR) (AID 2283360);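 further: active means loss of bound radioligand signal versus DMSO baseline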
Sequence (P06401 whole entry, looked up): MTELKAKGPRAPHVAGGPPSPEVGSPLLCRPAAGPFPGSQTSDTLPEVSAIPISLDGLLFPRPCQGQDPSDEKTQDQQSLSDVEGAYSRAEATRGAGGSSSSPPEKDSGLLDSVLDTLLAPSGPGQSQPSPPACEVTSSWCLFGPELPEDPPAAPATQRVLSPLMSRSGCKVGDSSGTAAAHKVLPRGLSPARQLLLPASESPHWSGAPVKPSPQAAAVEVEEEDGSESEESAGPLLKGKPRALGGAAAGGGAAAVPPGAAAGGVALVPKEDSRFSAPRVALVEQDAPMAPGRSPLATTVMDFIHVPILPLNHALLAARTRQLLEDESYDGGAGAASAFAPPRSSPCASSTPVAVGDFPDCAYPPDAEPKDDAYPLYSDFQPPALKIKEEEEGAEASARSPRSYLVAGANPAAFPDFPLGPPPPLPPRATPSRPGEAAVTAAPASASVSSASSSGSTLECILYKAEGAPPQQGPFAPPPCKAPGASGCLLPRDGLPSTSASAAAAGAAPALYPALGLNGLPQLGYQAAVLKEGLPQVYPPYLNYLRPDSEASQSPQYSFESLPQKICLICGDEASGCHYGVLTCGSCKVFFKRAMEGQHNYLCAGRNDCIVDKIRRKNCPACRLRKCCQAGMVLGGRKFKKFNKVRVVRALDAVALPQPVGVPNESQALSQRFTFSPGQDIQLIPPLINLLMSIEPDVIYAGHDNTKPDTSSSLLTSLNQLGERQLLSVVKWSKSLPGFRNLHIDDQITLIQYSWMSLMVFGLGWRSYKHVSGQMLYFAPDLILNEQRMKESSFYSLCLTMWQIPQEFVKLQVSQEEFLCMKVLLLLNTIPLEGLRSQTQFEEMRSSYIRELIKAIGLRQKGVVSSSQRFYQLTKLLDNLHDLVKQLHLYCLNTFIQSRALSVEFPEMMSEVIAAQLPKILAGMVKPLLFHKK
How it was run: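 T47D-derived receptor preparation, cell-free, with tritiated or iodinated radioligand displacement measured by scintillation 18 h post-dosing. Single 25 uM duplicate screen, then concentration series; signal loss relative to DMSO.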

outcome, inactive:
C=C(C)C(=O)OCCOCCOCCOC(=O)C(=C)C
ClC(c1ccccc1)(c1ccccc1)c1ccccc1
CCC(C)c1cc([N+](=O)[O-])cc([N+](=O)[O-])c1OC(=O)OC(C)C (centres undefined)

biological target: Retinoic acid receptor alpha (Homo sapiens) (UniProt P10276); experiment: NVS_NR_hRARa_Agonist: NovaScreen (NVS) Nuclear Receptor Binding Assay for human Retinoic Acid Alpha Receptor Agonism (RAR) (AID 2283361)
Sequence (P10276 whole entry, looked up): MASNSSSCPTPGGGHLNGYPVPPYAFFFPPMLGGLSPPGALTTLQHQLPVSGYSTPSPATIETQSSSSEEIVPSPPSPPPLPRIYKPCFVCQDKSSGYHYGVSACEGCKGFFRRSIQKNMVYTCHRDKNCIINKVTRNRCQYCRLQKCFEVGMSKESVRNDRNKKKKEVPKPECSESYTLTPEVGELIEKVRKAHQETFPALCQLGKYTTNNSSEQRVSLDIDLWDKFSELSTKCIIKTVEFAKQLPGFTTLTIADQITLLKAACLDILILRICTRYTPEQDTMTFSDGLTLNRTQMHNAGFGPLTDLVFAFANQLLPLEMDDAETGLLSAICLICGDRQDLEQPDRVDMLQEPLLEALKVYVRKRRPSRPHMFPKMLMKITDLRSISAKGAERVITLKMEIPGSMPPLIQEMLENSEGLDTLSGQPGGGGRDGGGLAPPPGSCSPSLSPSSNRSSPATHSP
How it was run: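 Cell-free TR-FRET binding readout with extracted receptor protein, read 2 hours after dosing; gain-of-signal fitted relative to DMSO. Screened in duplicate at 25 uM, actives then run in concentration-response.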

outcome, inactive:
O=C(CC(=O)c1ccccc1)c1ccccc1
[O-]n1ccccc1=S.[O-]n1ccccc1=S.[Zn+2]

AC50, active:
Cc1cc(S(=O)(=O)O)ccc1N=Nc1c(O)ccc2ccccc12 23.5 µM
